Test results taken from PubChem BioAssay (NCATS).
Results filed as inconclusive are left out. Active and inactive are the calls of the source. Unless noted, the call rests on the fitted dose curve; in most records, active means well fitted curve in either direction with a large enough effect (not every such curve was filed as active); inconclusive means small, poorly fitted or top-dose-only effect, or another doubt; inactive means flat fitted curve, though single readings scatter.

Assays:
[1] = target: Lysosomal acid glucosylceramidase (Homo sapiens) (UniProt P04062); assay: Glucocerebrosidase-p2 (AID 348; in the data active means potency below about 10 µM; further: potency means the concentration at half of the fitted maximal effect); details: purified GBA, blue fluorogenic substrate, 40 min
Procedure, shortened: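 Compounds titrated from 0.6 nM upwards against 0.2 nM enzyme in pH 5.9 citric acid/KH2PO4, taurocholate, tween-20; blue fluorogenic substrate 80 uM, 40 min room temperature, stopped and read Ex 365/Em 440 for AC50.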

[2] = AP1 Signaling Pathway (AID 357); details: ME-180 AP-1-bla reporter, EGF-induced, beta-lactamase ratio, 5 h; at 7.69 µM (top of the series) unless noted;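 further: ME-180 reporter cells stimulated with EGF at its EC50 level; on the % scale 0 is the no-effect control and ±100 the full control effect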
Procedure, shortened: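 Read-out was the 460nm/530nm emission ratio (excitation 405nm) after CCF4 loading for 2.5 hours at room temperature. Cells carried an AP-1-driven beta-lactamase reporter, were stimulated with EC50 EGF plus compound for 5 hours, and AC50 values came from titrations.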

[3] = target: Cytochrome P450 1A2 (Homo sapiens) (UniProt P05177); assay: p450-cyp1a2 (AID 410; calls by dose curve; further: potency means the concentration at half of the fitted maximal effect;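 on activity change, negative = inhibition: -100% = full effect of reference inhibitor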); details: recombinant CYP1A2, luciferin-ME demethylation, luminescence; series mostly up to 57 µM
Procedure, shortened: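 Luminescent readout of luciferin formed from Luciferin-ME by human CYP1A2; data normalized against complete inhibition by 57 uM furafylline. Enzyme 20nM, substrate 100uM at Km, 100mM KPO4 buffer, 60 min reaction at room temperature.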

[4] = Stat Signaling Pathway (AID 446); details: ME-180 SIE beta-lactamase reporter, IL-6 stimulated, 5 h; at 7.69 µM (top of the series) unless noted;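 further: ME-180 cervical cancer cells given 40 pM IL-6 alongside compound; SIE-controlled beta-lactamase reporter measured as 460/530 nm FRET emission ratio; on the % scale 0 is the no-effect control and ±100 the full control effect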
Procedure, shortened: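 ME-180 SIE-bla cells; overnight plating; cpd + IL-6 40 pM, 5 h, 37 C; LiveBLAzer 2.5 h RT; 460/530 nm emission ratio. Normalized to 300 pM IL-6 and 125 nM JAK inhibitor controls.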

[5] = target: Glucocorticoid receptor (Homo sapiens) (UniProt P04150); assay: GR-EFC Redistribution (AID 451; calls by dose curve; further: potency means the concentration at half of the fitted maximal effect); details: CHO-K1 GR-EFC translocation, beta-gal luminescence, 2 h
Procedure, shortened: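 CHO-K1 cells expressing nuclear EA and GR-ED fragments of b-gal; compounds titrated up to 46 uM final, 2 h at 37 C. GR nuclear translocation read as complemented b-gal luminescence after 1 h RT detection.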

[6] = target: Mitogen-activated protein kinase 10 (Mus musculus) (UniProt Q61831); assay: JNK3 AlphaScreen Assay (AID 530); details: JNK3 lysate, c-Jun phosphorylation; series mostly up to 57.1 µM;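 further: kinase came from lysate of stimulated human HepG2 cells; signal reports phosphorylation of biotinylated GST-cJun 1-79 at Ser73 with 10 µM ATP; on the % scale 0 is the no-effect control and ±100 the full control effect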
Procedure, shortened: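 Pre-activated (IL-1β/TNFα) JNK3 in HepG2 lysates phosphorylates biotin-GST-cJun(1-79), 10 uM ATP; anti-phospho-cJun(Ser73) AlphaScreen read at room temperature, pH 7.6 Tris buffer. Compounds pre-incubated 15 min as titrations.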

[7] = target: 3',5'-cyclic-AMP phosphodiesterase 4B (Homo sapiens) (UniProt Q07343); assay: qHTS Assay for Inhibitors of PDE-IV (AID 607; active means well fitted activation curve with a large enough effect in the main read-out, with a control signal flat, not every such curve was filed as active; further: % of control where 0% means no effect); details: HEK293 ACTOne CNG channel cells, membrane potential fluorescence; series mostly up to 22.9 µM
Procedure, shortened: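 ACTOne HEK293 cells carry a modified cAMP-gated CNG channel and express endogenous PDE4; plated 1000 cells/well, compounds up to 22.9 uM final. Membrane-potential dye fluorescence (ex 535/em 590) was read; parental cells received 10 uM forskolin + 100 uM RO 20-1724.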

[8] = target: Cytochrome P450 3A4 (Homo sapiens) (UniProt P08684); assay: qHTS Assay for Inhibitors and Substrates of Cytochrome P450 3A4 (AID 884; active means well fitted curve in the direction sought with a large enough effect; an effect the other way counts as inactive or inconclusive; further: nearly all actives have a fitted effect of over 50% in size; further: potency means the concentration at half of the fitted maximal effect); details: recombinant CYP3A4, Luciferin-PPXE luminescence; series mostly up to 57.1 µM
Procedure, shortened: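 20 nM human CYP3A4 with 25 uM Luciferin-PPXE (at KM) in 200 mM KPO4, preincubated 10 min with compound; NADPH regeneration started a 60 min RT reaction. Luciferin detected by luminescence, normalized to 57 uM ketoconazole as full inhibition.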

[9] = target: Cytochrome P450 2C19 (Homo sapiens) (UniProt P33261); assay: qHTS Assay for Inhibitors and Substrates of Cytochrome P450 2C19 (AID 899; active means well fitted curve in the direction sought with a large enough effect; an effect the other way counts as inactive or inconclusive; further: potency means the concentration at half of the fitted maximal effect; nearly all actives have a fitted effect of over 60% in size); details: recombinant CYP2C19, luciferin-H EGE luminescence; series mostly up to 57.1 µM
Procedure, shortened: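 Signal comes from luciferase acting on luciferin released by CYP2C19-mediated hydroxylation of Luciferin-H EGE, 10uM (KM). Assay mix: 5nM enzyme, 50mM KPO4; 60 min at 37C with NADPH regeneration. Data normalized against 57uM ketoconazole.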

[10] = qHTS Assay for Lipid Storage Modulators (AID 1519; calls by dose curve); details: Drosophila S3 cells, BODIPY lipid droplet/cell ratio, laser cytometry, cells loaded with oleic acid; for activity change, negative = inhibition: at 57.5 µM (top of the series)
Procedure, shortened: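 Cells seeded at 5,000 per well were treated with compounds over a concentration series and loaded with oleic acid (400 uM, as added). Lipid droplet fluorescence (488 nm excitation, 500-530 nm channel) was read by laser-scanning cytometry and normalized to 20 uM Triacsin C.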

[11] = Primary qHTS for small molecule stabilizers of the endoplasmic reticulum resident proteome: Secreted ER Calcium Modulated Protein (SERCaMP) assay (AID 1508630; active means well fitted curve in the direction sought with a large enough effect; an effect the other way counts as inactive or inconclusive; further: on the % scale 0 is the no-effect control and ±100 the full control effect); details: SH-SY5Y GLuc-SERCaMP (Gaussia luciferase released on ER calcium loss) secretion, thapsigargin, luminescence; series mostly up to 38.4 µM
Procedure, shortened: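 GLuc-SERCaMP-expressing SH-SY5Y cells, pretreated 16 h with compound, are challenged with thapsigargin to empty ER calcium stores; after 4 h, coelenterazine is added directly to the medium and luminescence is imaged.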

[12] = target: Cytochrome P450 3A4 (Homo sapiens) (UniProt P08684); assay: qHTS Assay for Activators of Cytochrome P450 3A4 (AID 885; active means well fitted curve in the direction sought with a large enough effect; an effect the other way counts as inactive or inconclusive; further: nearly all actives have a fitted effect of over 65% in size); details: recombinant CYP3A4, Luciferin-PPXE luminescence, 60 min; series mostly up to 57.1 µM
Procedure, shortened: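 20nM CYP3A4 + 25uM Luciferin-PPXE (=KM), 200mM KPO4; cpd 10 min RT; NADPH regen, 60 min RT; stop w/ detection buffer, 20 min; luminescence. Normalized to 57 uM ketoconazole.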

[13] = target: Cytochrome P450 2C9 (Homo sapiens) (UniProt P11712); assay: qHTS Assay for Inhibitors and Substrates of Cytochrome P450 2C9 (AID 883; active means well fitted curve in the direction sought with a large enough effect; an effect the other way counts as inactive or inconclusive; further: nearly all actives have a fitted effect of over 60% in size; further: potency means the concentration at half of the fitted maximal effect); details: recombinant CYP2C9, luciferin-H luminescence, 60 min; series mostly up to 57.1 µM
Procedure, shortened: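 Signal: luciferase luminescence reporting luciferin produced by CYP2C9. Conditions: 10nM enzyme, Luciferin-H 100uM at KM, 25mM KPO4, 37C, 60 min NADPH-driven reaction. Reference: 57uM sulphaphenazole as 100% inhibition.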

[14] = qHTS Assay for Identification of Small Molecule Agonists for Hypoxia Response Element Signaling Pathway (AID 914; active means well fitted activation curve with a large enough effect in the signal ratio, with a control signal flat, not every such curve was filed as active; the % refers to the signal ratio; further: % of control where 0% means no effect); details: ME-180 (cervical carcinoma) HRE-bla reporter, beta-lactamase ratio, CoCl2, 17 h; activation: stronger effect = higher value
Procedure, shortened: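 HRE-bla ME-180 cells, overnight plating in Opti-MEM with 0.5% dialyzed FBS; cpd titration + EC50 CoCl2, 17 h, 37 degrees Celsius; CCF4 2.5 h RT; 460/530 nm ratio; AC50.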

[15] = target: Cytochrome P450 2D6 (Homo sapiens) (UniProt P10635); assay: qHTS Assay for Inhibitors and Substrates of Cytochrome P450 2D6 (AID 891; active means well fitted curve in the direction sought with a large enough effect; an effect the other way counts as inactive or inconclusive; further: potency means the concentration at half of the fitted maximal effect; nearly all actives have a fitted effect of over 60% in size); details: recombinant CYP2D6, luciferin-ME EGE luminescence; series mostly up to 57.1 µM
Procedure, shortened: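 Human CYP2D6 (5 nM) with 30 uM Luciferin-ME EGE (at Km) in 100 mM KPO4, compound preincubated 10 min, then NADPH regeneration system for 60 min at room temperature. Luciferin read by luminescence; normalized to 1.43 uM quinidine.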

[16] = measured here: cell count channel max response
[17] = measured here: lipid channel max response

Sequence of 3',5'-cyclic-AMP phosphodiesterase 4B (Homo sapiens) (Q07343 whole entry, looked up): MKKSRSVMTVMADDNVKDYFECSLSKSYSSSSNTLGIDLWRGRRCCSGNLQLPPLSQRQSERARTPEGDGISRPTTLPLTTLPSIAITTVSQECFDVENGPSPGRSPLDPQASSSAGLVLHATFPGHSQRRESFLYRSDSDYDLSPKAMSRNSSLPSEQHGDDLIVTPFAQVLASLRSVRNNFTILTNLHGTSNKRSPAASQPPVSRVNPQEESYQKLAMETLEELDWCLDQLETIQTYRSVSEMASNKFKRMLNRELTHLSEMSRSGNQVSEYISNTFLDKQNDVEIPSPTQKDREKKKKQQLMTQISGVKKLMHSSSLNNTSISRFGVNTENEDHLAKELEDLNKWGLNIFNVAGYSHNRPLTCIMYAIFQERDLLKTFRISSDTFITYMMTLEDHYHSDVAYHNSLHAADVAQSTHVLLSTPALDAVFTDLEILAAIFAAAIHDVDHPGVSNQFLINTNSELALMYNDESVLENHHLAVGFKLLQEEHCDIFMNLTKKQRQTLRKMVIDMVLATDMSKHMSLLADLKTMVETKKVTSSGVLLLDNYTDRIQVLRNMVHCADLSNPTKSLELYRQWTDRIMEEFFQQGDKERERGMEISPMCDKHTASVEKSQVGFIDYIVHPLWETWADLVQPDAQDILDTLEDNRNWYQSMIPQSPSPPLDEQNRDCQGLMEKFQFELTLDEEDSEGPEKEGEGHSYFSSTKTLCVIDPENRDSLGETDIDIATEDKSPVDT
Sequence of Cytochrome P450 1A2 (Homo sapiens) (P05177 whole entry, looked up): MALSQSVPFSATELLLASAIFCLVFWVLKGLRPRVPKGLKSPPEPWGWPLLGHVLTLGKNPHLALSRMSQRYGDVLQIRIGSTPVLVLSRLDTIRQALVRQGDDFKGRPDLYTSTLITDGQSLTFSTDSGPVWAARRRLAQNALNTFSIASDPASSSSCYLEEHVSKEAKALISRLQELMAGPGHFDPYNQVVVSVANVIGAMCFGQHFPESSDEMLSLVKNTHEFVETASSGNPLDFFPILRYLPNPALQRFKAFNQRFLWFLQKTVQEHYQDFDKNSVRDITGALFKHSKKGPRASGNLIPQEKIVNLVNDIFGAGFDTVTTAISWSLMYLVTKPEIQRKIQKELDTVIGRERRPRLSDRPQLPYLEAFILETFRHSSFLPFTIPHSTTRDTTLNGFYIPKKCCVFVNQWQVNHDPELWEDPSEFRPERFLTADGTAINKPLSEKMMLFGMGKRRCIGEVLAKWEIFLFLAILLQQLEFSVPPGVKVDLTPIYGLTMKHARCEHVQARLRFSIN
Sequence of Lysosomal acid glucosylceramidase (Homo sapiens) (P04062 whole entry, looked up): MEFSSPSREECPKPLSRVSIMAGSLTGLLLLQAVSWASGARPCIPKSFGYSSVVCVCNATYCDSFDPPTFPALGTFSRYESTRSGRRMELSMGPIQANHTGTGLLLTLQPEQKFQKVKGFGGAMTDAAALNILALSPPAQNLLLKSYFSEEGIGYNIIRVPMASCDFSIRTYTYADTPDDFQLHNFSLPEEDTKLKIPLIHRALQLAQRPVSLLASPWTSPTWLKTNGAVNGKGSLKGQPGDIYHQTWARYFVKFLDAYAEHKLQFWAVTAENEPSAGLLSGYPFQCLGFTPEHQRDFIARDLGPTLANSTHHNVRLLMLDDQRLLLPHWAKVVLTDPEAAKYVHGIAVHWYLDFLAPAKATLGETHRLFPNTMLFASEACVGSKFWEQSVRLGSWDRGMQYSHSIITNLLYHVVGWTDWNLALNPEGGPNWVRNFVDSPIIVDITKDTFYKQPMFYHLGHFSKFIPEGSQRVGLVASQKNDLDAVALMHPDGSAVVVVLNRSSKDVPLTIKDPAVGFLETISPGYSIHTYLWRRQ
Sequence of Glucocorticoid receptor (Homo sapiens) (P04150 whole entry, looked up, the tested form may be a part): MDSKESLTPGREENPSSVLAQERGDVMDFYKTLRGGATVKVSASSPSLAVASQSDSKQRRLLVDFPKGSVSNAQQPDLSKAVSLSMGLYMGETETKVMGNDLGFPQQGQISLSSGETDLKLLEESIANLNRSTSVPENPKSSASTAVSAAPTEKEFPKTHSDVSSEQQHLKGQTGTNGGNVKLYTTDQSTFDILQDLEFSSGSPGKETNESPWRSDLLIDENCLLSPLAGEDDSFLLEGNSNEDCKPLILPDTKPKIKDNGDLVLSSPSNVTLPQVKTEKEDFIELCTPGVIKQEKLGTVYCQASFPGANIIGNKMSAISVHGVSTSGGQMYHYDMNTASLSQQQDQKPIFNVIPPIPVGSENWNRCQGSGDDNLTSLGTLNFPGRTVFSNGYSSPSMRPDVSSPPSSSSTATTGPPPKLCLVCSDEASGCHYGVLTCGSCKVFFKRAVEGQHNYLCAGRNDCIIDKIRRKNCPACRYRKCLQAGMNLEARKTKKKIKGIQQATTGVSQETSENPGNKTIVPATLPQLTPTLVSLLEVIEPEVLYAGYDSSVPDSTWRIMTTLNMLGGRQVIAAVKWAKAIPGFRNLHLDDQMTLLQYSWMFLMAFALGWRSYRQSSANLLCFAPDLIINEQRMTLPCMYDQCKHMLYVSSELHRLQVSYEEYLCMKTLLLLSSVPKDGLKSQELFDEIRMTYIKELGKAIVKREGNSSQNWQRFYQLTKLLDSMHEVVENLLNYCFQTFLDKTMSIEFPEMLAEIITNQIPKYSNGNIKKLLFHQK
Sequence of Cytochrome P450 3A4 (Homo sapiens) (P08684 whole entry, looked up): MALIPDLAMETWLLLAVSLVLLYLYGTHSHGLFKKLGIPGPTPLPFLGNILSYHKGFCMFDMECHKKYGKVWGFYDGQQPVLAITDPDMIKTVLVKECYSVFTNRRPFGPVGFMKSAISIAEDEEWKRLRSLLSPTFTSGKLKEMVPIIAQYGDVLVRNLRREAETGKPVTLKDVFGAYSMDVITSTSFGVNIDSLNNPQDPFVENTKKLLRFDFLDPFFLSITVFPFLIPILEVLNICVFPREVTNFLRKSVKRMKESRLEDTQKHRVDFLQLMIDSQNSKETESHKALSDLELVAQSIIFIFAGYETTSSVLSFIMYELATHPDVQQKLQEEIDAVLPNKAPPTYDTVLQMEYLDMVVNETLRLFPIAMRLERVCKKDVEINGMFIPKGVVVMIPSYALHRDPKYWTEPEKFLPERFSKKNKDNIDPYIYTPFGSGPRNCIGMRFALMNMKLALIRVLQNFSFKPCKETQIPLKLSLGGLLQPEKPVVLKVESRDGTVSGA
Sequence of Cytochrome P450 2C19 (Homo sapiens) (P33261 whole entry, looked up): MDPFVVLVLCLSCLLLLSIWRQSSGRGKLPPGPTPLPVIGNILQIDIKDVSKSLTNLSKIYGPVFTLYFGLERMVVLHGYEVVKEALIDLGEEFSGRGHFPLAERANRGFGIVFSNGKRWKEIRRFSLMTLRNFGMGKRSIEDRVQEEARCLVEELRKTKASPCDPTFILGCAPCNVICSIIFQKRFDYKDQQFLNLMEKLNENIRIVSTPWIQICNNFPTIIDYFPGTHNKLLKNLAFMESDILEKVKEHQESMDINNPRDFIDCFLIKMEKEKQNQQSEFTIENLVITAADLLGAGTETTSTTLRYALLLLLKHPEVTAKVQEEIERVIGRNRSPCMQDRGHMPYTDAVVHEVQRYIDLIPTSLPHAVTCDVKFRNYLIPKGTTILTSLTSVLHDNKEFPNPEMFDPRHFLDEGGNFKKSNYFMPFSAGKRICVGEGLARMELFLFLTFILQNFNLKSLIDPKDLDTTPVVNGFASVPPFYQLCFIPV
Sequence of Cytochrome P450 2C9 (Homo sapiens) (P11712 whole entry, looked up): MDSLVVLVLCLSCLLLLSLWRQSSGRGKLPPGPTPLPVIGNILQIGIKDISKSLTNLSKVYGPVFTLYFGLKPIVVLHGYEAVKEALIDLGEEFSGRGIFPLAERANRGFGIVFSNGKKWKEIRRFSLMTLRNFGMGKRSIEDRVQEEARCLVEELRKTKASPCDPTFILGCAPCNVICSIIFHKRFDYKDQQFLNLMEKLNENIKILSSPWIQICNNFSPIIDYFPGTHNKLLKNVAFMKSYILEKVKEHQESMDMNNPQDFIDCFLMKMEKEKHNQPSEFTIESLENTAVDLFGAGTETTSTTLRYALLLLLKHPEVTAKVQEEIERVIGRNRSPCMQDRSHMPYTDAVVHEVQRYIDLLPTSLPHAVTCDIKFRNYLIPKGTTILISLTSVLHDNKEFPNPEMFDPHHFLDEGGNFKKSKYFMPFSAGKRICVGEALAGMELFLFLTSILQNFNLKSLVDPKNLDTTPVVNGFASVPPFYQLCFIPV
Sequence of Cytochrome P450 2D6 (Homo sapiens) (P10635 whole entry, looked up): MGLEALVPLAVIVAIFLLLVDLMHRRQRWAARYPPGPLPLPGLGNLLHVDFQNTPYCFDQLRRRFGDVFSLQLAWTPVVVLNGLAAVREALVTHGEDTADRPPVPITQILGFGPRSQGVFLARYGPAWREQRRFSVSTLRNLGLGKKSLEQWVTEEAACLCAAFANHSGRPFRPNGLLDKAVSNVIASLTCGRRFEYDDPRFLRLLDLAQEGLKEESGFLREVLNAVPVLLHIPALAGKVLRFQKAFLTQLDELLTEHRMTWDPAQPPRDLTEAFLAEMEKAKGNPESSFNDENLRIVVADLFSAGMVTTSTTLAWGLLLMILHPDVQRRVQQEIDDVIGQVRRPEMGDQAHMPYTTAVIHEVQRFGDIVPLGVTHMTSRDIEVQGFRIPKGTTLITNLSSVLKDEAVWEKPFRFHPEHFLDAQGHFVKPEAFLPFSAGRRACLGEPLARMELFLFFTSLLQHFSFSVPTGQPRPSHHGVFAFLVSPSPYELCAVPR

COC(=O)N1CCC2(CC1)CN(c1ccccc1)C2
2.93%: max response [10, 17]
active: Potency [9] 6.31 µM
inactive: Potency [1] > 11.4 µM | activity change, negative = inhibition [2] -2.49% | Potency [3] | activity, negative = inhibition [4] 8.16% | Potency [5] > 46 µM | Potency [6] | Potency [7] | Potency [8] | activity change, negative = inhibition [10] -0.409% | outcome [11]
4.45%: max response [10, 16]

COc1ccc(C(=O)N2CCC3(CCCN(Cc4ccccc4OC)C3)CC2)cc1
inactive: Potency [1] > 11.4 µM | activity change, negative = inhibition [2] 0.332% | Potency [3] | activity, negative = inhibition [4] -6.54% | Potency [5] > 46 µM | Potency [6] | Potency [7] | Potency [12] | activity change, negative = inhibition [10] -0.879% | outcome [11]
-8.51%: max response [10, 16]
-6.45%: max response [10, 17]

O=C(Nc1cccc(F)c1)N1CC2(CCN(C(=O)c3cc(C(F)(F)F)cc(C(F)(F)F)c3)CC2)C1
16.9%: max response [10, 16]
27.5%: max response [10, 17]
inactive: Potency [1] > 11.4 µM | activity change, negative = inhibition [2] -25.3% | Potency [3] | activity, negative = inhibition [4] -22% | Potency [5] > 46 µM | Potency [6] | Potency [7] | Potency [13] | Potency [12] | activity change, negative = inhibition [10] 7.3% | outcome [11]

O=C(c1cccc(F)c1)N1CCC[C@@]2(CCN(c3ccccc3)C2)C1
15.7%: max response [10, 17]
inactive: Potency [1] > 11.4 µM | activity change, negative = inhibition [2] -6.87% | Potency [3] | activity, negative = inhibition [4] -5.23% | Potency [5] > 46 µM | Potency [6] | Potency [7] | Potency [12] | activity change, negative = inhibition [10] 4.17% | outcome [11]
8.88%: max response [10, 16]
active: Potency [8] 6.31 µM

COc1ccc(C(=O)N2CCC3(CCCN(CC(C)C)C3)CC2)cc1
26.9%: max response [10, 17]
inactive: Potency [1] > 11.4 µM | activity change, negative = inhibition [2] -7.24% | Potency [3] | activity, negative = inhibition [4] -5.73% | Potency [5] > 46 µM | Potency [6] | Potency [7] | Potency [12] | activity change, negative = inhibition [10] 2.63% | outcome [11]
21.1%: max response [10, 16]

Cn1cccc1C(=O)N1CCC2(CCN(Cc3nccs3)CC2)CC1
-3.13%: max response [10, 16]
inactive: Potency [1] > 11.4 µM | activity change, negative = inhibition [2] -5.06% | Potency [3] | activity, negative = inhibition [4] -1.77% | Potency [5] > 46 µM | Potency [6] | Potency [7] | Potency [8] | activity change, negative = inhibition [10] -0.0655% | outcome [11]
-0.688%: max response [10, 17]

Cc1noc(C)c1C(=O)N1CCC2(CC1)CCN(c1ccncc1)CC2
12.2%: max response [10, 17]
9.32%: max response [10, 16]
inactive: Potency [1] > 11.4 µM | activity change, negative = inhibition [2] 10.3% | Potency [3] | activity, negative = inhibition [4] 8.12% | Potency [5] > 46 µM | Potency [6] | Potency [7] | Potency [12] | activity change, negative = inhibition [10] 1.45% | outcome [11]

CC(C)CN1CCCC2(CCN(S(=O)(=O)c3ccccc3)CC2)C1
inactive: Potency [1] > 11.4 µM | activity change, negative = inhibition [2] 1.33% | Potency [3] | activity, negative = inhibition [4] 0.203% | Potency [5] > 46 µM | Potency [6] | Potency [7] | Potency [12] | activity change, negative = inhibition [10] 2.73% | outcome [11]
15.5%: max response [10, 17]
12.5%: max response [10, 16]

O=C(c1cc(C(F)(F)F)cc(C(F)(F)F)c1)N1CCC[C@@]2(CCN(c3ccccc3)C2)C1
inactive: Potency [1] > 11.4 µM | activity change, negative = inhibition [2] 0.763% | Potency [3] | activity, negative = inhibition [4] 2.5% | Potency [5] > 46 µM | Potency [6] | Potency [7] | Potency [12] | activity change, negative = inhibition [10] -3.81% | outcome [11]
10.6%: max response [10, 16] | max response [10, 17]

O=C(c1ccncc1)N1CCC2(CC1)CN(Cc1cc(C(F)(F)F)cc(C(F)(F)F)c1)C2
inactive: Potency [1] > 11.4 µM | activity change, negative = inhibition [2] -5.95% | Potency [3] | activity, negative = inhibition [4] -8.98% | Potency [5] > 46 µM | Potency [6] | Potency [7] | Potency [12] | activity change, negative = inhibition [10] 0.924% | outcome [11]
16.4%: max response [10, 17]
active: Potency [8] 5.01 µM
9.27%: max response [10, 16]

Cn1cccc1C(=O)N1CCC2(CCN(Cc3ccncc3)CC2)CC1
3.28%: max response [10, 17]
inactive: Potency [1] > 11.4 µM | activity change, negative = inhibition [2] -3.94% | activity, negative = inhibition [4] -9.94% | Potency [6] | Potency [7] | activation [14] -5.1% | activity change, negative = inhibition [10] 4.51% | outcome [11]
-5.01%: max response [10, 16]
active: Potency [3] 15.8 µM

O=C(c1ccco1)N1CCC[C@@]2(CCN(C(c3ccccc3)c3ccccc3)C2)C1
active: Potency [3] 25.1 µM | Potency [15] 3.16 µM
-26.4%: max response [10, 17]
-10.5%: max response [10, 16]
inactive: Potency [1] > 11.4 µM | activity change, negative = inhibition [2] -9.33% | activity, negative = inhibition [4] 3.09% | Potency [5] > 46 µM | Potency [6] | Potency [7] | Potency [12] | activity change, negative = inhibition [10] -15.2% | outcome [11]

CN1CC[C@@]2(CCCN(C(=O)c3cc(C(F)(F)F)cc(C(F)(F)F)c3)C2)C1
-1.13%: max response [10, 16]
2.81%: max response [10, 17]
inactive: Potency [1] > 11.4 µM | activity change, negative = inhibition [2] -0.328% | Potency [3] | activity, negative = inhibition [4] 13.1% | Potency [5] > 46 µM | Potency [6] | Potency [7] | Potency [12] | activity change, negative = inhibition [10] 1.24% | outcome [11]

O=C(Oc1ccccc1)N1CCC2(CC1)CN(c1ccncc1)C2
4.81%: max response [10, 17]
inactive: Potency [1] > 11.4 µM | activity change, negative = inhibition [2] -1.8% | Potency [3] | activity, negative = inhibition [4] -4.7% | Potency [5] > 46 µM | Potency [7] | Potency [12] | activity change, negative = inhibition [10] 1.74% | outcome [11]
0.26%: max response [10, 16]
active: Potency [13] 3.16 µM | Potency [9] 7.94 µM
